# Laboratory results reported in article PMC7862700, “An all-to-all approach to the identification of sequence-specific readers for epigenetic DNA modifications on cytosine”.
# Columns and labels:
# Test in all cases: DAPPL (digital affinity profiling via proximity ligation, sequencing); 10 mM Tris-HCl pH 7.5, 50 mM NaCl, 1 mM DTT, 4% glycerol, room temperature, 30 min; GST-TFs on glutathione beads, 16-mer random dsDNA library, 0.1% formaldehyde crosslink after washing; high values mean tight binding
# FLI1 = target: T1, FLI1 (Homo sapiens, UniProt Q01543 1-452); conditions: protein: recombinant; tags: N-terminal GST; dsDNA, one strand shown
# T1 sequence: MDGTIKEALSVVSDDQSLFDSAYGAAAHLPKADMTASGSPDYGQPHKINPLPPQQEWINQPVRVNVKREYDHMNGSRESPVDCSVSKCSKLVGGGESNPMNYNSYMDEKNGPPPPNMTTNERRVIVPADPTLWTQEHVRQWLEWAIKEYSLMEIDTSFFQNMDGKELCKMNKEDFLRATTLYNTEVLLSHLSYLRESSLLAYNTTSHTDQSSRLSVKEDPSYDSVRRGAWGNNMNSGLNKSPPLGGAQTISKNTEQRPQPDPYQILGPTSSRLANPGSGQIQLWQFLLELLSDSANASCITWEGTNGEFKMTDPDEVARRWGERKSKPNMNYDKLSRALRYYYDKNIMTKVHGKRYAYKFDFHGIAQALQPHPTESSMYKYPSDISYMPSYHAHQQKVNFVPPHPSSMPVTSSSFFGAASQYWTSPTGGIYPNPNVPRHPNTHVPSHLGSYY
# In short: (§1)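 The binding signal reported is, for every hexamer, its read frequency for a factor over its read frequency for the tag-only sample. Reads came from pools of yeast-expressed, GST-fused human transcription factors on glutathione beads, barcoded with DNA and mixed with that sample, which were incubated with 200 nmole of a random double-stranded 16-mer DNA library in Tris/NaCl/DTT/glycerol buffer at room temperature for 30 min. After washing, the pools were crosslinked with 0.1% formaldehyde, proximity-ligated with BsaI/T4 ligase for 1 h at 37 °C, PCR-amplified and sequenced on an Illumina NextSeq500.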
# ELK1 = target: T2, ELK1 (Homo sapiens, UniProt P19419 1-428); conditions: protein: recombinant; tags: N-terminal GST; dsDNA, one strand shown
# T2 sequence: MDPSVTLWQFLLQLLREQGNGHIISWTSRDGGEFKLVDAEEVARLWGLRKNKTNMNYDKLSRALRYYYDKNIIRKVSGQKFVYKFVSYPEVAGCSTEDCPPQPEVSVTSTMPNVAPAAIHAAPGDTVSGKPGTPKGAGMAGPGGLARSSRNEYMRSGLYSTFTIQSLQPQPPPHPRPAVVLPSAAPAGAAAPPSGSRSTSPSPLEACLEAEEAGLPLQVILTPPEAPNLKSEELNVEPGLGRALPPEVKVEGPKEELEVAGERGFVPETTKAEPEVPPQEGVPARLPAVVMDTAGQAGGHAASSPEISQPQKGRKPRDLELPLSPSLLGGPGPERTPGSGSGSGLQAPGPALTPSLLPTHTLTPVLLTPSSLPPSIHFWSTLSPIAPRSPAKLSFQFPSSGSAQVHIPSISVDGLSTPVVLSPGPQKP
# In short: as §1
# GABPA = target: T3, GABPA (Homo sapiens, UniProt Q06546 1-454); conditions: protein: recombinant; tags: N-terminal GST; dsDNA, one strand shown
# T3 sequence: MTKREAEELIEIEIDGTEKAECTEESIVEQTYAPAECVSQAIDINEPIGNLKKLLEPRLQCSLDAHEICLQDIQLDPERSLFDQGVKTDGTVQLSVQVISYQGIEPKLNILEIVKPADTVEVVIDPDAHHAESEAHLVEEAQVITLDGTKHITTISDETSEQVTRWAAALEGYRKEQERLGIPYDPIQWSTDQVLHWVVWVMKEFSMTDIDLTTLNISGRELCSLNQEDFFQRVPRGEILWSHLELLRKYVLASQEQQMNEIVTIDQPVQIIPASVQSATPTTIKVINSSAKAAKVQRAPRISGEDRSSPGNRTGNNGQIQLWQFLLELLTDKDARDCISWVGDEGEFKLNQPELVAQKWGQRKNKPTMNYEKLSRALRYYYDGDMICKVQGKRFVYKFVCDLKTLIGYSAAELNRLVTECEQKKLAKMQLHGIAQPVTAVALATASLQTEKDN
# In short: as §1
# ERG = target: T4, ERG (Homo sapiens, UniProt P11308 1-479); conditions: protein: recombinant; tags: N-terminal GST; dsDNA, one strand shown
# T4 sequence: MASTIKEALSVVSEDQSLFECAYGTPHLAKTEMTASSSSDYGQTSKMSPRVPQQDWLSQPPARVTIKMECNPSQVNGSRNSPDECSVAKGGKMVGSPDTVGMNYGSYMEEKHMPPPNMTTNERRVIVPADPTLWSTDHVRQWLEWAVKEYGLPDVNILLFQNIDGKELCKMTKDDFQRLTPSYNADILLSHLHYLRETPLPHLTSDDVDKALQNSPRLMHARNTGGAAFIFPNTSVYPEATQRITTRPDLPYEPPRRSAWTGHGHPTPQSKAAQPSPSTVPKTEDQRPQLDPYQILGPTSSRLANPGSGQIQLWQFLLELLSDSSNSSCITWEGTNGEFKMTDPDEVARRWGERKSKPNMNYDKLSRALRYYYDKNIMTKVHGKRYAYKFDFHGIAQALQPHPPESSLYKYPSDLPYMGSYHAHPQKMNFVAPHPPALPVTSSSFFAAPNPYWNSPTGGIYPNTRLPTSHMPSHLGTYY
# In short: as §1
# ELF1 = ELF1 (Homo sapiens, UniProt P32519 1-619); conditions: protein: recombinant; tags: N-terminal GST; dsDNA, one strand shown
# In short: as §1
# EHF = target: T5, EHF (Homo sapiens, UniProt Q9NZC4 1-300); conditions: protein: recombinant; tags: N-terminal GST; dsDNA, one strand shown
# T5 sequence: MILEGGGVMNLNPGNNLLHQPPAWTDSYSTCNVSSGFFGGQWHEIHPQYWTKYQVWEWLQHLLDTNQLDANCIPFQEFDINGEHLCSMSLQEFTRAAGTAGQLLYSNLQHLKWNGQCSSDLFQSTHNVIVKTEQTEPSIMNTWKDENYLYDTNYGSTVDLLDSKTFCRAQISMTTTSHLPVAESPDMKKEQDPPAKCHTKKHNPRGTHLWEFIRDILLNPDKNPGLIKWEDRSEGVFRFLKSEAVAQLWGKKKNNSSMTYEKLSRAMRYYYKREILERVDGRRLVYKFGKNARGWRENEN
# In short: as §1
# SPI1 = SPI1 (Homo sapiens, UniProt P17947 1-270); conditions: protein: recombinant; tags: N-terminal GST; dsDNA, one strand shown
# In short: as §1
# SPIB = SPIB (Homo sapiens, UniProt Q01892 1-262); conditions: protein: recombinant; tags: N-terminal GST; dsDNA, one strand shown
# In short: as §1
# ELK3 = target: T6, ELK3 (Homo sapiens, UniProt P41970 1-407); conditions: protein: recombinant; tags: N-terminal GST; dsDNA, one strand shown
# T6 sequence: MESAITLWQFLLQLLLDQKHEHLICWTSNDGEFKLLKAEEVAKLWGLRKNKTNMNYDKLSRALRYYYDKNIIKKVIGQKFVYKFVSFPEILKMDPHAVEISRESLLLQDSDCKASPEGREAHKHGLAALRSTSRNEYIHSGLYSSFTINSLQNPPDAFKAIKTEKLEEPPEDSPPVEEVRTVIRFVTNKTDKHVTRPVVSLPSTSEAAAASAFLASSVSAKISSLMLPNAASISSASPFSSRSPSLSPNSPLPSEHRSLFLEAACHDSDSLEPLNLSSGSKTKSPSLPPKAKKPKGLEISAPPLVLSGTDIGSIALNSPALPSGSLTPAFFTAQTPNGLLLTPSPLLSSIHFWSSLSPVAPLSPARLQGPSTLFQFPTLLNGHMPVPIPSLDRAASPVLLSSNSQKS
# In short: as §1
# FEV = target: T7, FEV (Homo sapiens, UniProt Q99581 1-238); conditions: protein: recombinant; tags: N-terminal GST; dsDNA, one strand shown
# T7 sequence: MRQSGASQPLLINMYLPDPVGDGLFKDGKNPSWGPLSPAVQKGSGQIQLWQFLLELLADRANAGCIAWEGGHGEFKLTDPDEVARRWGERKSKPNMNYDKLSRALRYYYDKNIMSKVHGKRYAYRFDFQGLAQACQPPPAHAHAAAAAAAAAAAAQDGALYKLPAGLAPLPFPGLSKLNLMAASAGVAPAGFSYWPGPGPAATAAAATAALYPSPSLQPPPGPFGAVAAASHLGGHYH
# In short: as §1
# ETV5 = ETV5 (Homo sapiens, UniProt P41161 1-510); conditions: protein: recombinant; tags: N-terminal GST; dsDNA, one strand shown
# In short: as §1
# HSF1 = HSF1 (Homo sapiens, UniProt Q00613 1-529); conditions: protein: recombinant; tags: N-terminal GST; chain copies: 3; dsDNA, one strand shown
# In short: as §1
# SPIC = target: T8, SPIC (Homo sapiens, UniProt Q8N5J4 1-248); conditions: protein: recombinant; tags: N-terminal GST; dsDNA, one strand shown
# T8 sequence: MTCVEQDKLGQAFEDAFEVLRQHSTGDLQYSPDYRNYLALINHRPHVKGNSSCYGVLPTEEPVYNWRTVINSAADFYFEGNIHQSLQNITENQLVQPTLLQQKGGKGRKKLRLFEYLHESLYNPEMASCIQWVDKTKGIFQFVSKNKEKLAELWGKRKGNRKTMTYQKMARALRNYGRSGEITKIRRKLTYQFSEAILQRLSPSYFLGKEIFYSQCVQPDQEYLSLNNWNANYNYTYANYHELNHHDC
# In short: as §1
# ELF4 = ELF4 (Homo sapiens, UniProt Q99607 1-663); conditions: protein: recombinant; tags: N-terminal GST; dsDNA, one strand shown
# In short: as §1
# ELK4 = target: T9, ELK4 (Homo sapiens, UniProt P28324-2 1-405); conditions: protein: recombinant; tags: N-terminal GST; dsDNA, one strand shown
# T9 sequence: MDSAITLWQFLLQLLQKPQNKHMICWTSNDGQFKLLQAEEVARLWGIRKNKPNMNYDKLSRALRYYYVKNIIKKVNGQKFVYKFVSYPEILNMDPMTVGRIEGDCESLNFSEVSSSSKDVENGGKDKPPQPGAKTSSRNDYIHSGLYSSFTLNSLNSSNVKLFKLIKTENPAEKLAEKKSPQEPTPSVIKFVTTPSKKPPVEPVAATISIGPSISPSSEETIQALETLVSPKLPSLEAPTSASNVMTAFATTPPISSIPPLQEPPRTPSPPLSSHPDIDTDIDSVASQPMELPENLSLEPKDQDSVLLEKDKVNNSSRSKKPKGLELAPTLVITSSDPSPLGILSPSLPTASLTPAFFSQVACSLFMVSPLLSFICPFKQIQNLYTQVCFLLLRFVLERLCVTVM
# In short: as §1
# ETV2 = target: T10, ETV2 (Homo sapiens, UniProt O00321 1-342); conditions: protein: recombinant; tags: N-terminal GST; dsDNA, one strand shown
# T10 sequence: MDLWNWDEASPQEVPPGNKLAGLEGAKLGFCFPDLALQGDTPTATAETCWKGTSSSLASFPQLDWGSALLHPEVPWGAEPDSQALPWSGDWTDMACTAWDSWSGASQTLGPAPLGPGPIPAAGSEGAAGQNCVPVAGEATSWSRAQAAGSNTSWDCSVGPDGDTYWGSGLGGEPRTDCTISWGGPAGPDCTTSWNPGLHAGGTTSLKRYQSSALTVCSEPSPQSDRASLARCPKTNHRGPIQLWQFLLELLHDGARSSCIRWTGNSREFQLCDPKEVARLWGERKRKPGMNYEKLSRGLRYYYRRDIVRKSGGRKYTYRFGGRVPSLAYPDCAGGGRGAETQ
# In short: as §1
# ELF3 = target: T11, ELF3 (Homo sapiens, UniProt P78545 1-371); conditions: protein: recombinant; tags: N-terminal GST; dsDNA, one strand shown
# T11 sequence: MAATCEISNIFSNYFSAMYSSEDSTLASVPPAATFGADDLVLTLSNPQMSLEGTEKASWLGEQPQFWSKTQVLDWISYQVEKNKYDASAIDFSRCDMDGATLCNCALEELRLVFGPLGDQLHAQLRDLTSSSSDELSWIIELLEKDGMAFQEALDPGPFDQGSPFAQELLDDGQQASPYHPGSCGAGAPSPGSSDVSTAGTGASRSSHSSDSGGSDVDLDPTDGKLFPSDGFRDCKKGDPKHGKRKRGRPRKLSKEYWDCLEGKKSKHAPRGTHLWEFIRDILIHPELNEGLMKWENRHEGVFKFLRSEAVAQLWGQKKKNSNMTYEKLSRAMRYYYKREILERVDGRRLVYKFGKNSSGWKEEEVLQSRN
# In short: as §1
# CRX = CRX (Homo sapiens, UniProt O43186 1-299); conditions: protein: recombinant; tags: N-terminal GST; dsDNA, one strand shown
# In short: as §1
# ETV1 = ETV1 (Homo sapiens, UniProt P50549 1-477); conditions: protein: recombinant; tags: N-terminal GST; dsDNA, one strand shown
# In short: as §1
# Sequence of HSF1 (Q00613 whole entry): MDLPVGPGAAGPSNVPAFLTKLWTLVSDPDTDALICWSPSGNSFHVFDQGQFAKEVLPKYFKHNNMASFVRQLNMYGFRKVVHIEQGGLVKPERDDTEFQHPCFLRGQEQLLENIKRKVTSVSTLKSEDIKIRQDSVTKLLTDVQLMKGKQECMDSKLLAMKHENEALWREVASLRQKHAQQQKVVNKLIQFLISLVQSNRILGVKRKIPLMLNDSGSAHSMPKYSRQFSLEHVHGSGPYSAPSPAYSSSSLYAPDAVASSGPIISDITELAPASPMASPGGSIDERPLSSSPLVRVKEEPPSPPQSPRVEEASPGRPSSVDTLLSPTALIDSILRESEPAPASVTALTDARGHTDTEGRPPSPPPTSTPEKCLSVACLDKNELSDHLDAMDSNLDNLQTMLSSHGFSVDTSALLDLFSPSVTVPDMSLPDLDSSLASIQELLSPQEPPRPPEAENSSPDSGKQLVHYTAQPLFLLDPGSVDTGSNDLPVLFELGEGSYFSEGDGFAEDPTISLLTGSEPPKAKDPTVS
# Sequence of ELF1 (P32519 whole entry): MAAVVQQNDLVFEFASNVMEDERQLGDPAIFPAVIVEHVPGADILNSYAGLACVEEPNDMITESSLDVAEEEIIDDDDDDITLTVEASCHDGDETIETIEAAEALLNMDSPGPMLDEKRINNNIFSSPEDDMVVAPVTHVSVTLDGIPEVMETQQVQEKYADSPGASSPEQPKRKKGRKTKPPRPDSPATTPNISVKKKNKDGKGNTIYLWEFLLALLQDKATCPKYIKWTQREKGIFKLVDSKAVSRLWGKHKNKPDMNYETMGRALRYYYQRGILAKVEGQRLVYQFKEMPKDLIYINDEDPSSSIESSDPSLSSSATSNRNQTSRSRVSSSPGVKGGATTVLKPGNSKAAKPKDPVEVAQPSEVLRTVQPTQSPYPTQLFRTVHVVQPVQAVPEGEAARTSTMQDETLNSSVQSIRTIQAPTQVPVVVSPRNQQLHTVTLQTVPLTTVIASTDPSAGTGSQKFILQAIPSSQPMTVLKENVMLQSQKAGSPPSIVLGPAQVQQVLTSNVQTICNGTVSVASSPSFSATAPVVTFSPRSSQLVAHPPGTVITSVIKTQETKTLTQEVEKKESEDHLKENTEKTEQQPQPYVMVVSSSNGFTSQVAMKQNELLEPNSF
# Sequence of SPIB (Q01892 whole entry): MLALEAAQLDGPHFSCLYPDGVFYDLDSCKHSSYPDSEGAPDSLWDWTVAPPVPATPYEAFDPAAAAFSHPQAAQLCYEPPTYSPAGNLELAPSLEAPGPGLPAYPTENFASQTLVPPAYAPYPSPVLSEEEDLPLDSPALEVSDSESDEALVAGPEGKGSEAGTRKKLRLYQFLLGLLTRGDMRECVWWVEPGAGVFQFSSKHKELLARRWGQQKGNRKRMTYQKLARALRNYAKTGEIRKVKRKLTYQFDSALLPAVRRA
# Sequence of CRX (O43186 whole entry): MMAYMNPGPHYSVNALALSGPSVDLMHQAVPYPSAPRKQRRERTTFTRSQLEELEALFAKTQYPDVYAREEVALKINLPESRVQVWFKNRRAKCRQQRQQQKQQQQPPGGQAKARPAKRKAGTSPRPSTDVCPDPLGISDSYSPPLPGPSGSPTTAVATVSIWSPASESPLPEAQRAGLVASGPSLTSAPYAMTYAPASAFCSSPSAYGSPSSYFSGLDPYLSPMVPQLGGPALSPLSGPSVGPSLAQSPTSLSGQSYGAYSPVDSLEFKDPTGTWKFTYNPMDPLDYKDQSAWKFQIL
# Sequence of ELF4 (Q99607 whole entry): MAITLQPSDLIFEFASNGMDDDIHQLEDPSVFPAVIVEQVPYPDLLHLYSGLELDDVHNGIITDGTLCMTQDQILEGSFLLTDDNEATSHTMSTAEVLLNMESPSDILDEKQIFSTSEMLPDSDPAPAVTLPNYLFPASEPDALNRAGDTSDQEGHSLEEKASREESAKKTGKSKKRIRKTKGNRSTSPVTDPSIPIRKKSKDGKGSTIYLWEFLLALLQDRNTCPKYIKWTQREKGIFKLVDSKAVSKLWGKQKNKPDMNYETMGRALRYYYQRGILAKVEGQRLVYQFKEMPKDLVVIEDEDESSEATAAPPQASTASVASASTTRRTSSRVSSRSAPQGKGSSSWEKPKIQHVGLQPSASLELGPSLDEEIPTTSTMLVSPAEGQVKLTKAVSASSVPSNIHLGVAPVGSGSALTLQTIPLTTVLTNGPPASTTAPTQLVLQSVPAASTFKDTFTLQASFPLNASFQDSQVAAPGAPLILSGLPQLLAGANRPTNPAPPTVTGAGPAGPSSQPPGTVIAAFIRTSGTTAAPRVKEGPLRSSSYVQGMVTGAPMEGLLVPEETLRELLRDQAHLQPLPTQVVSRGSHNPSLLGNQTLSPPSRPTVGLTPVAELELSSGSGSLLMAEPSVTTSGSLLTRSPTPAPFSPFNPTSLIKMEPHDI
# Sequence of ETV5 (P41161 whole entry): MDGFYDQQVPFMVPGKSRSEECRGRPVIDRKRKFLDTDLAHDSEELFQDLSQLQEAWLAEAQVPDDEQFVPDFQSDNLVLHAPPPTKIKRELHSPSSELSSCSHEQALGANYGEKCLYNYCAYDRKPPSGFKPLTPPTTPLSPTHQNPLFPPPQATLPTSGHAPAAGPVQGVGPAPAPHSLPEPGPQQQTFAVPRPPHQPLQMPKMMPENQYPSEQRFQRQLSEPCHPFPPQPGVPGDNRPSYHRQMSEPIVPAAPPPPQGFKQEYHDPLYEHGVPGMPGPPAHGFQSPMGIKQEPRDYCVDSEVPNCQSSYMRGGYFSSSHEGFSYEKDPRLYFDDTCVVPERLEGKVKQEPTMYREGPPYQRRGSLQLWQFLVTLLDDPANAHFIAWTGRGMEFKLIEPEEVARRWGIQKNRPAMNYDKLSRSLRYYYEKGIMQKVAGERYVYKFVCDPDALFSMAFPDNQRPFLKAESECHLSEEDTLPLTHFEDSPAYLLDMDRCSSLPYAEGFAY
# Sequence of ETV1 (P50549 whole entry): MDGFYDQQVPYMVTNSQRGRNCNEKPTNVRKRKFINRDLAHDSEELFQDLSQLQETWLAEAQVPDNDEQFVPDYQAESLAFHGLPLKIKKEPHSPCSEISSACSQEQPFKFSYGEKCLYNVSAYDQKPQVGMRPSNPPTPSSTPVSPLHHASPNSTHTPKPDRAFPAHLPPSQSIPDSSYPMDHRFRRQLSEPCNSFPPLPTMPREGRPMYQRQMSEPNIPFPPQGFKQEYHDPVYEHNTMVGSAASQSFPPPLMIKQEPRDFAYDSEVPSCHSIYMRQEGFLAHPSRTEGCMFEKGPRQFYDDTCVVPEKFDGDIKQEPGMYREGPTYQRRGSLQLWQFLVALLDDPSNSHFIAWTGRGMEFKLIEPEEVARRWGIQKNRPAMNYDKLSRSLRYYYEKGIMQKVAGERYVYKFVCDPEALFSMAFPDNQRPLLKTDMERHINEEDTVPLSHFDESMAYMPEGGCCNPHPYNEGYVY
sequence,measurement,setting,value
TAGCCT,binding signal,FLI1,"1.27 fold enrichment (6-mer frequency, TF over GST control)"
same,binding signal,ELK1,"1.21 fold enrichment (6-mer frequency, TF over GST control)"
same,binding signal,GABPA,"1.18 fold enrichment (6-mer frequency, TF over GST control)"
same,binding signal,ERG,"1.23 fold enrichment (6-mer frequency, TF over GST control)"
same,binding signal,ELF1,"1.28 fold enrichment (6-mer frequency, TF over GST control)"
same,binding signal,EHF,"1.26 fold enrichment (6-mer frequency, TF over GST control)"
same,binding signal,SPI1,"1.23 fold enrichment (6-mer frequency, TF over GST control)"
same,binding signal,SPIB,"1.2 fold enrichment (6-mer frequency, TF over GST control)"
same,binding signal,ELK3,"1.14 fold enrichment (6-mer frequency, TF over GST control)"
same,binding signal,FEV,"1.26 fold enrichment (6-mer frequency, TF over GST control)"
same,binding signal,ETV5,"1.22 fold enrichment (6-mer frequency, TF over GST control)"
same,binding signal,HSF1,"1.43 fold enrichment (6-mer frequency, TF over GST control)"
same,binding signal,SPIC,"1.17 fold enrichment (6-mer frequency, TF over GST control)"
same,binding signal,ELF4,"1.24 fold enrichment (6-mer frequency, TF over GST control)"
same,binding signal,ELK4,"1.18 fold enrichment (6-mer frequency, TF over GST control)"
same,binding signal,ETV2,"1.22 fold enrichment (6-mer frequency, TF over GST control)"
same,binding signal,ELF3,"1.27 fold enrichment (6-mer frequency, TF over GST control)"
same,binding signal,CRX,"1.53 fold enrichment (6-mer frequency, TF over GST control)"
same,binding signal,ETV1,"1.26 fold enrichment (6-mer frequency, TF over GST control)"
